Experimental data taken from the supplement of paper PMC13380429.

Test system: Vero E6 infected with SARS-CoV-2
Assay: morphology score (similarity to uninfected cells); higher = more like uninfected cells
Settings: 24 h

SMILES	morphology score
CCCCN(CC)c1nc(C)nc2c1c(C)c(C)n2-c1c(C)cc(C)cc1C [antalarmin] (10 µM)	0.193
CCCCCCCCCCCCCCOc1ccc(C(=O)O)o1 (0.833333 µM)	0.208
Cc1cc(Nc2nc(N[C@@H](C)c3ccc(F)cc3)c(C#N)cc2F)n[nH]1 (10 µM)	-0.0459
OB1OCc2cc(Cl)ccc21 (10 µM)	-0.0961
CCCCCC(C)N (stereo unspecified) [tuaminoheptane] (10 µM)	-0.092
N[C@H]1C[C@@H]1c1ccc(-c2cccc(O)c2)cc1 (10 µM)	0.246

Test system: Vero E6 infected with SARS-CoV-2
Assay: SARS-CoV-2 infection rate relative to infected DMSO; higher = more infection, active = 60 or less
Settings: 24 h

SMILES	SARS-CoV-2 infection rate
COC(=O)[C@@H]1[C@H]2C[C@H]3c4[nH]c5ccccc5c4CCN3C[C@@H]2CC[C@@H]1O [yohimbine] (10 µM)	109% (inactive)
Cc1cccc(C(C)c2c[nH]cn2)c1C (stereo unspecified) [medetomidine] (10 µM)	102% (inactive)
c1ccc(NCc2ccc(CNc3ccccn3)cc2)nc1 (10 µM)	102% (inactive)
Cc1[nH]c2ccc(O)cc2c1CCN [2-methyl-5-hydroxytryptamine] (10 µM)	108% (inactive)
CCc1ccc(CCOc2ccc(CC3SC(=O)NC3=O)cc2)nc1 (stereo unspecified) [pioglitazone] (10 µM)	110% (inactive)
Cc1cccc(C)c1NC(=O)[C@@H](C)N [tocainide] (10 µM)	109% (inactive)
CC(C)(C)NCC(O)c1cc(Br)no1 (stereo unspecified) [broxaterol] (10 µM)	112% (inactive)
CCCc1cc(=O)[nH]c(=S)[nH]1 [propylthiouracil] (10 µM)	104% (inactive)
CNCCC(Oc1ccccc1OC)c1ccccc1 (stereo unspecified) [nisoxetine] (10 µM)	96.5% (inactive)
C[C@]12CC[C@@H]3c4ccc(O)cc4C[C@@H](CCCCCCCCC[S+]([O-])CCCC(F)(F)C(F)(F)F)[C@H]3[C@@H]1CC[C@@H]2O (stereo partly specified) [fulvestrant] (10 µM)	110% (inactive)
Cc1nc(Nc2ccc(F)cc2)nc(N2CCc3ccccc3C2C)c1C (stereo unspecified) [revaprazan] (10 µM)	42.5% (active)
NCCCCCNCC12CC3CC(CC(C3)C1)C2 (10 µM)	97.5% (inactive)
CC(C)n1nc(-c2cc3cc(O)ccc3[nH]2)c2c(N)ncnc21 (10 µM)	95.5% (inactive)
C[C@H]1CCc2c(cc(Br)c(F)c2Br)N1C=O (10 µM)	94.5% (inactive)
COc1cc(N2CCC(N)CC2)ccc1Nc1ncc(Cl)c(-c2c[nH]c3ccccc23)n1 (0.833333 µM)	102% (inactive)
OCc1cncc(F)c1 [5-fluoro-3-pyridyl-methanol] (10 µM)	102% (inactive)
Cc1c(C)c2c(c(C)c1O)CCC(C)(C)O2 (10 µM)	116% (inactive)
O=C(O)COc1cccc(-c2ocnc2-c2nc(-c3ccccc3)c(-c3ccccc3)o2)c1 (10 µM)	102% (inactive)
CCc1c(C(=O)C(N)=O)c2c(OCC(=O)O)cccc2n1Cc1ccccc1 [varespladib] (10 µM)	108% (inactive)
COc1cccc(Nc2c(C(N)=O)cnc3c(C)cc(S(=O)(=O)c4cccc(C(=O)N(C)C)c4)cc23)c1 (10 µM)	91% (inactive)

SMILES	SARS-CoV-2 infection rate
COc1ncc2cc(C(=O)Nc3cc(C(=O)NCc4cccc(Cl)c4)ccc3Cl)c(=O)[nH]c2n1 (10 µM)	110% (inactive)
CNCCCN1c2ccccc2CCc2ccccc21 [desipramine] (10 µM)	81% (inactive)
COc1ccc(CCC(=O)c2c(O)cc(O[C@@H]3O[C@H](CO)[C@@H](O)[C@H](O)[C@H]3O[C@@H]3O[C@@H](C)[C@H](O)[C@@H](O)[C@H]3O)cc2O)cc1O [Neohesperidin dihydrochalcone (Nhdc)] (10 µM)	99.5% (inactive)
Cc1ccc(-c2ncn(-c3ccc(Nc4nccc(-c5cccc(N6CCOCC6)c5)n4)cc3)n2)cn1 (10 µM)	102% (inactive)
COc1cc(OC)nc(O[C@H](C(=O)O)C(OC)(c2ccccc2)c2ccccc2)n1 [darusentan] (10 µM)	116% (inactive)
O=C(NCCCN1CCOCC1)c1cnn2c(-c3ccccc3)cc(-c3ccccc3)nc12 [reversan] (10 µM)	98% (inactive)
CN(C)CCCSc1ccccc1NC(=O)/C=C/c1ccccc1 [cinanserin] (10 µM)	92% (inactive)
Cc1cc(F)c(Nc2ncnc3cc(OCc4ccccc4)ccc23)cc1O (10 µM)	99% (inactive)
C[C@H](c1ccc(F)cc1CCCC(=O)O)N(c1cc(F)ccc1F)S(=O)(=O)c1ccc(Cl)cc1 (10 µM)	112% (inactive)
NC(=O)CN1C=CCC(C(N)=O)=C1 [caricotamide] (10 µM)	106% (inactive)
Cc1ccc(-c2cc(C(F)(F)F)nn2-c2ccc(S(N)(=O)=O)cc2)cc1 [celecoxib] (10 µM)	102% (inactive)
CC(C)(O)CC[C@@H](O)[C@](C)(O)[C@H]1CC[C@@]2(O)C3=CC(=O)[C@@H]4C[C@@H](O)[C@@H](O)C[C@]4(C)[C@H]3CC[C@]12C [20-hydroxyecdysone] (10 µM)	108% (inactive)
CC(C)CCN1c2nc(Nc3cc(F)c(O)c(F)c3)ncc2N(C)C(=O)[C@@H]1C (0.833333 µM)	106% (inactive)
COc1cccc2c1c(O)c(C(=O)N(C)c1ccc(C(F)(F)F)cc1)c(=O)n2C [tasquinimod] (10 µM)	92% (inactive)
CCCCN(CC)c1nc(C)nc2c1c(C)c(C)n2-c1c(C)cc(C)cc1C [antalarmin] (10 µM)	93% (inactive)
CCCCCCCCCCCCCCOc1ccc(C(=O)O)o1 (0.833333 µM)	96.5% (inactive)
Cc1cc(Nc2nc(N[C@@H](C)c3ccc(F)cc3)c(C#N)cc2F)n[nH]1 (10 µM)	110% (inactive)
OB1OCc2cc(Cl)ccc21 (10 µM)	106% (inactive)
CCCCCC(C)N (stereo unspecified) [tuaminoheptane] (10 µM)	109% (inactive)
N[C@H]1C[C@@H]1c1ccc(-c2cccc(O)c2)cc1 (10 µM)	87% (inactive)
